Hits are enriched below; roughly 3.5% of the tested compounds scored in any of these assays.
MITF inh: MITF inhibitors, primary screen, biochemical, AlphaScreen, human; inhibition, % at 2.6 µM; 650,000 tested, 0.91% active; AID 1259374, 2018; AlphaScreen MITF homodimerization, bead proximity signal; in the data active means inhibition above about 50%
GPR151 ag: activators of human GPR151, primary screen, cell-based, PathHunter beta-arrestin, luminescence | G-protein coupled receptor 151 (Homo sapiens), Q8TDV0 | PathHunter beta-arrestin GPR151 cells | activation, % at 11.2 µM | 650,000 tested, 1% active; in the data active means activation above about 4.9%
FBW7 act: FBW7 E3 ligase activators, primary screen, biochemical, AlphaScreen, human; F-box/WD repeat-containing protein 7 (Homo sapiens), Q969H0; AlphaScreen FBW7–phospho-cyclin E peptide binding, activator screen; normalized activity (activation), % at 26.1 µM; 650,000 tested, 0.13% active; in the data active means normalized activity above about 1.9%;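 further: purified mutant Fbw7 with reduced substrate affinity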
TEAD-YAP inh: TEAD-YAP interaction inhibition, primary screen, TEAD-YAP interaction inhibitor project, luminescence, HEK-TIYL cells. inhibition, % at 9.12 µM. AID 1259422, 2018. 640,000 tested, 1.4% active. TEAD-Gal4/YAP UAS-luciferase luminescence; in the data active means inhibition above about 32%
MITF inh conf: MITF inhibitors, retest of hits, confirmation, biochemical, AlphaScreen, triplicate; AlphaScreen MITF homodimerization, biotin/His-MITF beads; inhibition, % at 2.6 µM; 4,700 tested, 16% active; shares compounds with MITF inh;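 active means inhibition above a cutoff derived from the DMSO control wells, cut at about 28% in these data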;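 further: inhibitors lower the bead chemiluminescence by keeping MITF from dimerizing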
AlphaScreen intf2: AlphaScreen optical interference compounds, counter-screen for MITF inhibitor project, biochemical, triplicate; shares compounds with MITF inh; LysRS AlphaScreen counterscreen, signal interference; inhibition, % at 2.6 µM; 4,700 tested, 7.6% active;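 active means inhibition above a cutoff derived from the DMSO control wells, cut at about 30% in these data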
A number is an active result; 0 = inactive; - = no result shown.

SMILES	MITF inh	GPR151 ag	FBW7 act	TEAD-YAP inh	MITF inh conf	AlphaScreen intf2
C/C(=N\NC(N)=O)c1ccc([N+](=O)[O-])cc1	0	0	0	0	-	-
COC(=O)c1ccccc1NS(=O)(=O)c1ccc2[nH]c(=O)c(=O)[nH]c2c1	67.6	0	0	0	0	0
COc1ccc(C(=O)Oc2ccccc2C(C)=O)cc1Br	0	0	0	0	-	-
O=C(Cc1ccccc1)NCC(=O)OCc1ccc(Cl)cc1	0	0	0	0	-	-
CC1CCN(C2CCN(Cc3ccc([N+](=O)[O-])cc3)CC2)CC1	60	0	0	0	0	0
Cc1ccc(C)c2c1CC(C)(C)NC2=S	70.5	0	0	0	0	0
NC1=NC(=O)/C(=C/c2cccc(OC(=O)c3ccccc3F)c2)S1	0	0	0	0	-	-
O=C(c1ccncc1)N1CCC(Oc2ccc(Cl)cn2)CC1	0	0	0	0	-	-
COc1ccc(N(CC(=O)Nc2cccc(C)c2)S(C)(=O)=O)cc1OC	0	0	0	0	-	-
COc1cc(Br)cc(/C=N/NC(=O)c2ccc(F)cc2)c1O	0	0	0	0	-	-
COc1ccc(C)cc1NC(=O)CNCc1ccco1	53	0	0	0	0	0
COc1cc(CN2CCC(Cn3c(C)nc4ccccc43)CC2)cc(OC)c1	59	0	0	0	0	0
OCc1ccccc1-c1cnn2c(N3CCC[C@H]3CO)ccnc12	0	0	0	0	-	-
Cc1cnc(Nc2nc3ccccc3n2C)nc1Nc1ccccc1	72.7	0	0	0	0	0
O=C(CSc1ncccc1C(=O)O)c1ccc2ccccc2c1	0	0	0	0	-	-
COc1ccc(NC(=O)Cn2c(-n3nc(C)cc3C)nc(C)cc2=O)cc1	0	0	0	0	-	-
CC(=O)c1ccccc1OCCCN1CCOCC1	0	0	0	0	-	-
Cc1nc2c(ccc3nc(NC(=O)Cc4ccccc4)sc32)s1	0	0	0	0	-	-
Clc1cc2c(c3ncccc13)OCN(C1CCCC1)C2	97.3	0	0	65.7	99.1	100.6
CC(=O)Nc1ccc(S(=O)(=O)N2CCN(CC3CC4C=CC3C4)CC2)cc1 (centres undefined)	50.6	0	0	0	0	0
COc1ccc(CN2CCN(Cc3cc(OC)c(OC)cc3[N+](=O)[O-])CC2)cc1OC	67.5	0	0	0	0	0
Cc1ccc(S(=O)(=O)N2CCN(CCC#N)CC2)cc1	62.4	0	0	0	0	0
O=C1NC(=S)NC(=O)C1=Cc1cn(-c2ccccc2)nc1-c1ccc2c(c1)OCCO2	0	0	0	0	-	-
CS(=O)(=O)N1CCCC(C(=O)Nc2ccc(F)c(Cl)c2)C1 (centres undefined)	0	0	0	0	-	-
O=C(/C=C/c1cccs1)N1CCC(Cn2cnc3ccccc32)CC1	65	0	0	0	0	0
SMILES	MITF inh	GPR151 ag	FBW7 act	TEAD-YAP inh	MITF inh conf	AlphaScreen intf2
Cc1ccc(C(C)C)cc1OCCNC(C)C	89.4	0	0	0	0	0
COc1cccc(-c2ccc(N3CCN(C)CC3)nc2)c1	0	0	0	0	-	-
COc1cc(CN2CCN(Cc3ccccc3[N+](=O)[O-])CC2)cc(OC)c1OC	62	0	0	0	0	0
CCOC(=O)CN(c1ccc(C23CC4CC(CC(C4)C2)C3)cc1)S(C)(=O)=O	0	0	0	0	-	-
CCOc1cc(CN2CCN(Cc3cccnc3)CC2)ccc1OC	74	0	0	0	0	0
O=c1cc(-c2ccccn2)[nH][nH]1	114.0	0	0	0	109.6	100.6
CC(=O)N1CCC(c2[nH]ncc2-c2cc(C)no2)CC1	0	0	0	0	-	-
CCN1CCN(CCCCOc2ccccc2OC(C)C)CC1	51	0	0	0	0	0
O=C(c1cnc2ccccn12)N1CCCCC1	0	0	0	0	-	-
Clc1ccc(CSc2nnc(-c3cccnc3)o2)cc1Cl	0	0	0	0	-	-
CC1CCN(CC(=O)Nc2ccccc2N2CCCCC2)CC1	0	0	0	0	-	-
CN1CCN(CCOCCOc2ccc(C(C)(C)C)cc2)CC1	65	0	0	0	0	0
